In all, about 69,000 compounds went through this assay and about 8,600 (12%) showed an effect of 50% or more. Many of the other results were omitted from the sample, so strong results are more common in it than they were.
The molecules below were run on Plasmodium berghei (assay: Screen against P. berghei liver stage (PbLuc), transformed with Luciferase, at 10uM). Details: tested at 10 uM.
Assay type: functional, HepG2
Work on `Clc1cccc(C(CNc2ncccn2)N2CCOCC2)c1` (stereo not given) yielded an INHIBITION of -14.5%.
`CC(Cn1cnc2cn(C)nc2c1=O)Oc1cccnc1` (stereo not given) gave an INHIBITION of 52.6%.
Molecule `CCCNC(=O)c1cc2c(c3ccccc3n2C)n1C(=O)N(C)C` has an INHIBITION of 26.2%.
In the case of `CC(O)CN1CCC(CNCc2ccc(OC(F)(F)F)cc2)CC1` (stereo not given), the INHIBITION is reported as 44.7%.
Molecule `Cn1ccc(NC(=O)CN2C[C@@H]3CC[C@H]2CN(S(C)(=O)=O)C3)n1` has an INHIBITION of 53.3%.
`Cc1nc(-c2nnc[nH]2)sc1C(=O)N1CCCC(C(F)(F)F)C1` (stereo not given) gave an INHIBITION of 7.25%.
With `CC(C)CN1CCCn2nc(CNC(=O)CN3CCOC3=O)cc2C1` the INHIBITION was 7.92%.
With `CCC(C#N)NC(=O)c1sccc1OC` (stereo not given) the INHIBITION was 26.4%.
For `COc1ccsc1C(=O)NCCNc1ccccc1`, the INHIBITION was -33%.
With `CN(C)C(=O)CN1CCC2(CCCN(Cc3ccsc3)C2)C1=O` (stereo not given) the INHIBITION was 18.6%.
With `CN1Cc2cnn(CC3CCCC3)c2C(COCC2CC2)C1` (stereo not given) the INHIBITION was 26.3%.
For `Cc1nc(N2CCCC(N3CCCC3)C2)c2cnn(C)c2n1` (stereo not given), the INHIBITION was 55.1%.
For `O=C(c1ccc[nH]1)N1CCC2(CC1)CC(Oc1cccnc1)CO2` (stereo not given), the INHIBITION was 22.5%.
`Cn1nnc2c(N3CC(C(=O)NCc4ccccc4F)C3)ncnc21` showed an INHIBITION of 15.7%.
In the case of `COc1cccc(OCc2cc(C(=O)NC[C@@H]3CCCN3)n[nH]2)c1`, the INHIBITION is reported as 14.9%.
`O=C(c1cccc(Cl)c1)N1CCCn2c(CN3CCCCC3)nnc2C1` gave an INHIBITION of 55.2%.
With `Cc1occc(=O)c1OCc1noc(C(=O)NC2CCCC2)n1` the INHIBITION was 6.67%.
With `CC(C)(C)c1coc([C@@H]2COCCN2Cc2ccccn2)n1` the INHIBITION was -37.4%.
`Cc1cnn(CC(C)NCc2nc(-c3ccsc3)oc2C)c1` (stereo not given) gave an INHIBITION of -7.31%.
Molecule `Cc1cc(C)n(CC(C)CNC(=O)NCc2csc(C)n2)n1` (stereo not given) has an INHIBITION of 35.4%.
Molecule `COc1ccc(OCCc2cc(C3CCN(CC(C)C)C3)n[nH]2)cc1` (stereo not given) has an INHIBITION of 15.15%.
In the case of `CN(Cc1nccs1)c1nc(-c2ccccn2)nc2c1CCNCC2`, the INHIBITION is reported as 13.7%.
Work on `CCn1nc(C)c(CNC(=O)c2cn(CCC3CCCCN3)nn2)c1C` (stereo not given) yielded an INHIBITION of -25%.
`CC(=O)N1CCC(NC(=O)NCc2ncc(-c3ccccc3)o2)CC1` gave an INHIBITION of 47.1%.
With `Cc1ccc(N2C[C@H](O)[C@@H](N3CCN(c4ccccn4)CC3)C2)nn1` the INHIBITION was 6.29%.
For `O=S(=O)(c1cc(F)ccc1N1CC(n2cccn2)C1)C(F)(F)F`, the INHIBITION was 26.8%.
Molecule `CC(c1nc(C2CC2)no1)N1CCc2c(ncn2C2CC2)C1` (stereo not given) has an INHIBITION of 17%.
`c1cnnc(N2CCCC(NCc3nc(C4CC4)no3)C2)c1` (stereo not given) was tested, and the INHIBITION was 58.5%.
Molecule `CN(C)c1cc(C(F)(F)F)nc(N2CCCC2c2ccccn2)n1` (stereo not given) has an INHIBITION of -84.3%.
`Cn1cc(CN(C/C=C/c2ccccc2)C2CC2)cn1` gave an INHIBITION of -59.5%.
`COC(=O)C1=C(C)N=C2SCC(=O)N2C1c1cnn(C)c1C` (stereo not given) showed an INHIBITION of 22.6%.
With `O=C(C1CCOc2ccccc2C1)N1Cc2cnn(CCO)c2C1` (stereo not given) the INHIBITION was 27.6%.
`Cc1ccc(N2CCC3(CC2)CCN(C2CCOCC2)CC3)nn1` showed an INHIBITION of 58.7%.
`COCC1CN(C(=O)Cc2ccsc2)Cc2c1cnn2C` (stereo not given) showed an INHIBITION of 46.2%.
`CO[C@H]1CN(Cc2c(C)ccc3ncccc23)CC[C@H]1N` gave an INHIBITION of -69.3%.
For `O=C(NCc1ccco1)[C@H]1CC[C@@H]2[C@@H](CCN2C2CCC2)O1`, the INHIBITION was 27.6%.
Work on `Cc1cccc(C)c1OCC(=O)NS(=O)(=O)c1c(C)noc1C` yielded an INHIBITION of -55.8%.
Molecule `CC(C)C(NC(=O)C1CC1)c1cc(O)nc(-c2cccnc2)n1` (stereo not given) has an INHIBITION of 3.4%.
Molecule `Cc1nnnn1-c1cc(NCc2cccc(C#N)c2)ccc1F` has an INHIBITION of 31%.
Molecule `COc1ccc(C)cc1NS(=O)(=O)c1ccc(CCNC(C)=O)s1` has an INHIBITION of -1.04%.
Molecule `c1cnc2nc(N3CCCC3c3nnc4n3CCCCC4)ccc2n1` (stereo not given) has an INHIBITION of 58.7%.
`NCCn1cc(C(=O)N2CCNC(=O)C2c2cccc(F)c2)nn1` (stereo not given) gave an INHIBITION of -13.8%.
`CN(CCc1ccccc1)C(=O)CN1C(=O)OC[C@@H]1c1ccccc1` gave an INHIBITION of 36.9%.
Molecule `CCN(C(=O)c1ccc2nnc(C3CCN(S(C)(=O)=O)C3)n2c1)C(C)C` (stereo not given) has an INHIBITION of 33.1%.
`O=C(CCn1cncn1)NC1(c2cccc(Br)c2)CCC1` showed an INHIBITION of 33.5%.
In the case of `CCOc1ccc(C2SCC(=O)Nc3c2c(=O)[nH]n3C(C)C)cc1` (stereo not given), the INHIBITION is reported as 44.9%.
Work on `CCSc1ncc(CN2C[C@@H]3CC[C@H]2CN(C2CCOCC2)C3)cn1` yielded an INHIBITION of 48.5%.
With `Cc1cc(N2CCCC2c2nnc3n2CCCCC3)nc(C)n1` (stereo not given) the INHIBITION was 23.6%.
`CC(C#N)CSc1ccccc1NCC(=O)NC(C1CC1)C1CC1` (stereo not given) was tested, and the INHIBITION was 43.4%.
Work on `Cc1occc1C(=O)N1CCOCC2(CCN(Cc3nccs3)C2)C1` (stereo not given) yielded an INHIBITION of 18.5%.
`Cc1nc2ccccc2nc1CN1CCc2c(nc(C3CC3)n2C)C1` was tested, and the INHIBITION was -12.2%.
Molecule `CC(C)Oc1ccc(CNC(=O)NCc2ccncc2)cc1F` has an INHIBITION of 29.5%.
In the case of `N#Cc1cccnc1N1CCCN(C(=O)CCc2nccs2)CC1`, the INHIBITION is reported as -19.4%.
Molecule `CN(C)S(=O)(=O)N1CCC(c2cccc(Cc3ccccc3Cl)n2)CC1` has an INHIBITION of 96%.
For `COc1ccc(CN2CCC3(CC2)NC(=O)CC3c2cnn(C)c2)cc1` (stereo not given), the INHIBITION was 12.6%.
`Clc1ccc(CN2CCCC(Cn3cncn3)C2)c2ncccc12` (stereo not given) gave an INHIBITION of 35.1%.
`Cn1cc(-c2cnc3n2CCC32CCN(S(=O)(=O)C3CC3)CC2)cn1` showed an INHIBITION of 63.1%.
In the case of `O=C(COc1cccc2c1CCC2=O)NCc1ccccc1Cl`, the INHIBITION is reported as 50%.
With `OCC1(O)CCN(Cc2noc(-c3ccccc3)n2)CC1` the INHIBITION was 20.3%.
Molecule `Cc1cnn(CC2CCCN2CC(=O)Nc2cc(C)on2)c1` (stereo not given) has an INHIBITION of -23.9%.
For `CS(=O)(=O)NCC1CCCN(C(=O)c2ccc(Cl)o2)C1` (stereo not given), the INHIBITION was 15%.
In the case of `c1nc(CNC2CCOCC2)c2n1CCCN(CC1CC1)C2`, the INHIBITION is reported as 45.1%.
Work on `CCC(=O)NC1CCN(c2cccc(OC(F)(F)F)c2)C1=O` (stereo not given) yielded an INHIBITION of 40.6%.
`COc1cc(CNCc2ccc(-n3nc(C)cc3C)nc2)cc(OC)c1` showed an INHIBITION of -10.193%.
For `CCc1noc(C)c1C(=O)N1CCCC(n2nc(C)nc2C)C1` (stereo not given), the INHIBITION was -19.85%.
`c1cnn(CC2CCCN2Cc2nc(C3CC3)no2)c1` (stereo not given) was tested, and the INHIBITION was 11.4%.
`Fc1ccc(OC2CCN(Cc3nnc(-c4ccco4)o3)CC2)cc1` gave an INHIBITION of -53.1%.
With `Cc1ccccc1OCCN1CCCC1CS(N)(=O)=O` (stereo not given) the INHIBITION was -55.2%.
For `COc1ccc(CN2CCC3(CCCN(C)C3=O)C2)c(OC)c1C` (stereo not given), the INHIBITION was 5.75%.
`Cc1ccc(CNC(c2ccccc2)c2nccn2C)cc1C` (stereo not given) was tested, and the INHIBITION was 54.9%.
With `O=C(c1ccccn1)N1CCOC2(COCCN(Cc3cc[nH]n3)C2)C1` (stereo not given) the INHIBITION was -95.7%.
In the case of `Cc1cc(C[C@@H]2CCC[C@H]2NCc2cc(F)ccc2F)on1`, the INHIBITION is reported as -1.85%.
`COc1cccc(CNC(=O)c2nc3c(s2)CCN(C(C)=O)CC3)c1` gave an INHIBITION of 10.1%.
In the case of `NC1CCN(C(=O)c2cnc(Cc3c(Cl)cccc3Cl)nc2O)C1` (stereo not given), the INHIBITION is reported as 51.3%.
With `C=C(C)COc1ccccc1CNC(CC)c1ccnn1C` (stereo not given) the INHIBITION was 36.7%.
`COc1ccc(C(C(=O)O)N2CCCN(C3CCCCC3)CC2)cn1` (stereo not given) was tested, and the INHIBITION was 32.7%.
For `CCc1[nH]nc(NC(=O)c2ccc(Cl)cn2)c1C`, the INHIBITION was -61.3%.
`Cc1cccc(CN2CCC3(CCCN(CC(=O)N(C)C)C3)C2)n1` (stereo not given) gave an INHIBITION of 51.2%.
Work on `c1cncc(OCc2nc(C3CC3)nn2-c2ccc3c(c2)OCCO3)c1` yielded an INHIBITION of 25.4%.
With `Cc1nc(C)n(CC2CCCN(Cc3cn4c(C)cccc4n3)C2)n1` (stereo not given) the INHIBITION was 5.03%.
Molecule `CCn1c(CN(C)C)nnc1C1CCN(Cc2cccc(F)c2F)CC1` has an INHIBITION of 25%.
`CCCNC(=O)c1sccc1N(C)S(=O)(=O)c1ccc(Cl)cc1` was tested, and the INHIBITION was 23.7%.
`N#Cc1ccccc1N1CCCN(C(=O)CCc2cccs2)CC1` gave an INHIBITION of -29.1%.
`Cc1nsc(N2CCN(C(=O)Nc3cccc(F)c3)CC2)n1` showed an INHIBITION of 68.3%.
For `Cc1ccc(CN2CCCC23CCN(S(=O)(=O)c2ccccc2)C3)o1` (stereo not given), the INHIBITION was 34.7%.
For `COCCCNCc1cc(O)c2cc(C)cc(C)c2n1`, the INHIBITION was 51.2%.
Work on `CCc1nc2c(c(NC3CC3)n1)CCN(C(=O)N1CCN(C)CC1)CC2` yielded an INHIBITION of 7.65%.
Molecule `CCc1ccc(O)c(C(=O)N2CCCN(CC(=O)N(CC)CC)CC2)c1` has an INHIBITION of -1.57%.
`Cc1nc(N2CCCC2)nc2c1CN(C(=O)NC(C)C)CC2` showed an INHIBITION of -9.74%.
With `COc1c(C)cnc(CN2CCCCC2CCN2CCOCC2)c1C` (stereo not given) the INHIBITION was 56.1%.
`CC(C)(C)OC(=O)NCCNC(=O)c1ccc2cc[nH]c2c1` was tested, and the INHIBITION was -16%.
Work on `Cc1noc2ncc(C(=O)NCC3CCS(=O)(=O)C3)cc12` (stereo not given) yielded an INHIBITION of -49.1%.
With `CSCc1noc(CNC(=O)C2CCN(C3CCCCC3)CC2)n1` the INHIBITION was 53.9%.
In the case of `CS(=O)(=O)N1CCC(NC(=O)COc2cccc(Cl)c2)CC1`, the INHIBITION is reported as -35.7%.
In the case of `Cc1ccc(C(=O)N2CCCC(n3cncn3)C2)o1` (stereo not given), the INHIBITION is reported as 60.1%.
For `Cc1cccc2sc(NC(=O)CN3CCCC(O)(CO)C3)nc12` (stereo not given), the INHIBITION was 74.5%.
`O=C(NC1CC1)C1CCN(c2cccc(C(F)(F)F)n2)CC1` showed an INHIBITION of 86.8%.
`COc1ccc(CNCC2CN(C3CC3)CCO2)cc1OC` (stereo not given) showed an INHIBITION of -13.6%.
In the case of `CCn1ccnc1CN1CCN(CCc2ccccn2)CC1C` (stereo not given), the INHIBITION is reported as 13.8%.
`Cn1cc(C(NCCc2ccccn2)c2cccc(F)c2)cn1` (stereo not given) showed an INHIBITION of -1.75%.
Molecule `COCCNC(=O)[C@H]1C[C@@H]2CCN(CCc3ccccc3)C[C@H]2O1` has an INHIBITION of 59%.
With `O=C([C@@H]1COC[C@H]2CN(C3CCCCC3)C[C@H]21)N1CCOCC1` the INHIBITION was 7.7%.
`Cc1ccc(S(=O)(=O)N2CCN(CCCO)CC2)s1` showed an INHIBITION of 30.1%.
`CCc1nc(Cn2c(=O)c3c(C(F)(F)F)cc(C)nc3n2C)no1` was tested, and the INHIBITION was 10.5%.
For `Cc1nn(C)c(C)c1C1CCCN1CC(=O)NCc1ccccn1` (stereo not given), the INHIBITION was 26.5%.

From ChEMBL document CHEMBL4513216, “Probing the Open Global Health Chemical Diversity Library for Multistage-Active Starting Points for Next-Generation Antimalarials” (ACS Infect Dis, 2020)
